Experimental data published in the supplement of paper PMC11732987, “Enantioselective OTUD7B fragment discovery through chemoproteomics screening and high-throughput optimisation” (Communications Chemistry, 2025).

What was measured:
Experiment in all cases: log2 ratio of Biotin-Ahx-Ub-VS probe labelling (fragment/DMSO); higher = less target engagement (more negative = stronger competition), active = hit call of the paper (q ≤ 0.05, log2 ratio ≤ -1)
Conditions in all cases: compound concentration: 200 uM; treatment time: 3 h
USP42 = biological target: T1, USP42 (UniProt Q9H9J4)
T1 sequence (whole entry): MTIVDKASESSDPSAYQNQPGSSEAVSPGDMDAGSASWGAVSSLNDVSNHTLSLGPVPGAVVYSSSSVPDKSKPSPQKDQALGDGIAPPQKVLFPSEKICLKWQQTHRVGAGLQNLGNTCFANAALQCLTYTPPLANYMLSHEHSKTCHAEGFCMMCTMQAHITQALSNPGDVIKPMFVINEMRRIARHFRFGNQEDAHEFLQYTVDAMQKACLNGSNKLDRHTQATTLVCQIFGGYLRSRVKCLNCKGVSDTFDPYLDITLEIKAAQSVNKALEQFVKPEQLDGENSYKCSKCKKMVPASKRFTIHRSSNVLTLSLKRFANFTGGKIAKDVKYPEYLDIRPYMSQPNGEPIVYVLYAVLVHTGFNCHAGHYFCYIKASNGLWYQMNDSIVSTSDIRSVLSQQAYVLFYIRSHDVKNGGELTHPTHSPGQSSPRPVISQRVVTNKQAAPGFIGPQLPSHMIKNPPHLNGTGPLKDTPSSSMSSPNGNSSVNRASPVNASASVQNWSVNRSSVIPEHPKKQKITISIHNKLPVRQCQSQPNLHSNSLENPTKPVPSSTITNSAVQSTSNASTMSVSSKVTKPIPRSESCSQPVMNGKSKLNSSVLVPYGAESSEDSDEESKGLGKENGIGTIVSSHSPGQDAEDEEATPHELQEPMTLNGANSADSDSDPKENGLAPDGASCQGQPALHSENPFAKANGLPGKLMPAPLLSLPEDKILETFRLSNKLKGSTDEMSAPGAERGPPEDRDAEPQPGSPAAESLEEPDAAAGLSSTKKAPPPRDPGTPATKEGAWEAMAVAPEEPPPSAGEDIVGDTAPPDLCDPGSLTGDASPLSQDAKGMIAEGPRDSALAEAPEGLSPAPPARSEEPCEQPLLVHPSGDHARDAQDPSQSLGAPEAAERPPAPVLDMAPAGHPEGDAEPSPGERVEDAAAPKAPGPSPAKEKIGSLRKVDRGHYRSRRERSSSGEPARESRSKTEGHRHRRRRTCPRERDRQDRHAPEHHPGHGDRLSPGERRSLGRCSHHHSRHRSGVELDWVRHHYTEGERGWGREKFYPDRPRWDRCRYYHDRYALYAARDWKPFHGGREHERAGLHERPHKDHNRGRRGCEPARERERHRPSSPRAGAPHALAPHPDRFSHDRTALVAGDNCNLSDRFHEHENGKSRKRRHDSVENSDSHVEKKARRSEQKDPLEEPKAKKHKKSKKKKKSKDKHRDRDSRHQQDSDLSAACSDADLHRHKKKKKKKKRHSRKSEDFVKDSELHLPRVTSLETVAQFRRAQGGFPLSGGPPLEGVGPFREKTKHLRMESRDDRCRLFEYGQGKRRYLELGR
Method in brief: (§1)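 Average log2 ratios of fragment over vehicle were obtained by unpaired t-test from global-median-normalised Spectronaut label-free quantities. Proteins with ≥2 unique peptides were included. HEK293T lysate (495 µg per sample) was treated in triplicate with fragment at 200 µM or vehicle for 3 h, then with Biotin-Ahx-Ub-VS at 0.5 µM final for 1 h, and labelled DUBs were NeutrAvidin-enriched and run by diaPASEF LC-MS/MS.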

USP46 = USP46 (UniProt P62068)
Chain of USP46 (P62068 whole entry): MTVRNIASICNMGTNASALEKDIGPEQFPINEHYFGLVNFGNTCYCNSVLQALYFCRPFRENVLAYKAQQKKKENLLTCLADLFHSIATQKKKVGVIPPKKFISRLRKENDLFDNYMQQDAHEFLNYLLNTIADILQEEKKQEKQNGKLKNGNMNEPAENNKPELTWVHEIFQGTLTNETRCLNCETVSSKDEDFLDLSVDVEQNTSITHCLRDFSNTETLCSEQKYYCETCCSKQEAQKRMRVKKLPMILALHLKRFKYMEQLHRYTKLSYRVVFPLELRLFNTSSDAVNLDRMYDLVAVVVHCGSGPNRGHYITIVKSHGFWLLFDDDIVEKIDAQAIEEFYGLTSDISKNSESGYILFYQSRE
Method in brief: as §1

USP47 = biological target: T2, USP47 (UniProt Q96K76)
T2 sequence (whole entry): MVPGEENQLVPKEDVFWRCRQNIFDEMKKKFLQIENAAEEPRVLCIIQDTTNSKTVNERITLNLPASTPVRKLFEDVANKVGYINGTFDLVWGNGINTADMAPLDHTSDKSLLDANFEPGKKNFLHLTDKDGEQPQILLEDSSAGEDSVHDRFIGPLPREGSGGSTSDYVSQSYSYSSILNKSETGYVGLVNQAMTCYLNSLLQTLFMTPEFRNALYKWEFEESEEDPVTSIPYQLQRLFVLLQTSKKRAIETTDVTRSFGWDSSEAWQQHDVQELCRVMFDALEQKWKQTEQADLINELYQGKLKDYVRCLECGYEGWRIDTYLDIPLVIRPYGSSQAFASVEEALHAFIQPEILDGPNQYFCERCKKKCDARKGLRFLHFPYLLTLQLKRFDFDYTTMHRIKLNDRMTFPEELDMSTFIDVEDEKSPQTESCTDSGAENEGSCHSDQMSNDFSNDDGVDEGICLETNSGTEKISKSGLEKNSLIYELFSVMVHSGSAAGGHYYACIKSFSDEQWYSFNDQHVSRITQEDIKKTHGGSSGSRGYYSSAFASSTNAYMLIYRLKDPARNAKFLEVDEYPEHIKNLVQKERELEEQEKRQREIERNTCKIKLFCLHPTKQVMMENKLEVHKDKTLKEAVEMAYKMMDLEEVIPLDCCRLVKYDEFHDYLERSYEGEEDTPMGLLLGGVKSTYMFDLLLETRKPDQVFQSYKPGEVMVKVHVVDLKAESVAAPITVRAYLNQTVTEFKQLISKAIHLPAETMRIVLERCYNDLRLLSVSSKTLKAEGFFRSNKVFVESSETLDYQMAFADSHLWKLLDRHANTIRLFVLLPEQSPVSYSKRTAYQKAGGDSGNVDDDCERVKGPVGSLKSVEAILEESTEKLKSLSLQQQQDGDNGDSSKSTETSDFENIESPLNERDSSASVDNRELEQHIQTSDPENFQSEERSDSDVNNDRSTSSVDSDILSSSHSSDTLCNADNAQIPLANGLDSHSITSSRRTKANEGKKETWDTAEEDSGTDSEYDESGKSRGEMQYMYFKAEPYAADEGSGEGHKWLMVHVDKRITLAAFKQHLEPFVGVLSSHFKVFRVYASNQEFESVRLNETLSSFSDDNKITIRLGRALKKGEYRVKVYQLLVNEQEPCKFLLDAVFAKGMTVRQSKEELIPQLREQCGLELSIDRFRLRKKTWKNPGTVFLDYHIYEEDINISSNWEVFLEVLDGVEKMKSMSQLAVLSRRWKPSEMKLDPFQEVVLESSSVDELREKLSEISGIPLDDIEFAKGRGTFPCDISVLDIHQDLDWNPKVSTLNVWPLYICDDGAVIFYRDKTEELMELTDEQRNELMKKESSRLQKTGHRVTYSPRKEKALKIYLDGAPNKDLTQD
Method in brief: as §1

USP48 = biological target: T3, USP48 (UniProt Q86UV5)
T3 sequence (whole entry): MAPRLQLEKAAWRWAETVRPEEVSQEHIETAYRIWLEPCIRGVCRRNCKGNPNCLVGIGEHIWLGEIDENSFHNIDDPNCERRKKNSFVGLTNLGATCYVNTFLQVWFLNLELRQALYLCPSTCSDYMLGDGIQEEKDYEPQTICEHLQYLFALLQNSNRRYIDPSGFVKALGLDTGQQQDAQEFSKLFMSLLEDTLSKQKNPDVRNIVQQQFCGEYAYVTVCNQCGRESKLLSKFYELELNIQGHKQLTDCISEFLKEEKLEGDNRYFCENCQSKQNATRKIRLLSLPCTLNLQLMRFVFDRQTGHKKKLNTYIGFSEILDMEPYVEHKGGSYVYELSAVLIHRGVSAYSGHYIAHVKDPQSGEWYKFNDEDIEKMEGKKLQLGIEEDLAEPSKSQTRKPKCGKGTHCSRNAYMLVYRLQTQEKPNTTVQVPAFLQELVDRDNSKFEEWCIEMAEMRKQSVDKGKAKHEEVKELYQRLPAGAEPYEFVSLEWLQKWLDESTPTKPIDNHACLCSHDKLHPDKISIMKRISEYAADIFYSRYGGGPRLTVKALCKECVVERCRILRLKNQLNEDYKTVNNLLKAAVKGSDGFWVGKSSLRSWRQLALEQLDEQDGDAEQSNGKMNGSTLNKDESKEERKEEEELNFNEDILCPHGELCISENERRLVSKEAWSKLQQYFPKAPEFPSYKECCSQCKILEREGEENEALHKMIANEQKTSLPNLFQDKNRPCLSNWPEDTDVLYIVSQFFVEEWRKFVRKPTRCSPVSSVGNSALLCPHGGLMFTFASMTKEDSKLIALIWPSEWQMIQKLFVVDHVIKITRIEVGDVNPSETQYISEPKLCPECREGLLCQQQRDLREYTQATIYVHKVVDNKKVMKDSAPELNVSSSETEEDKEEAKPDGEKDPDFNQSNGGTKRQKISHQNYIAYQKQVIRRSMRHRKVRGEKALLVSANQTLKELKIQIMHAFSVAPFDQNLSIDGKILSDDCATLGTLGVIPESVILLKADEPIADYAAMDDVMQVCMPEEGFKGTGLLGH
Method in brief: as §1

USP5 = biological target: T4, USP5 (UniProt P45974)
T4 sequence (whole entry): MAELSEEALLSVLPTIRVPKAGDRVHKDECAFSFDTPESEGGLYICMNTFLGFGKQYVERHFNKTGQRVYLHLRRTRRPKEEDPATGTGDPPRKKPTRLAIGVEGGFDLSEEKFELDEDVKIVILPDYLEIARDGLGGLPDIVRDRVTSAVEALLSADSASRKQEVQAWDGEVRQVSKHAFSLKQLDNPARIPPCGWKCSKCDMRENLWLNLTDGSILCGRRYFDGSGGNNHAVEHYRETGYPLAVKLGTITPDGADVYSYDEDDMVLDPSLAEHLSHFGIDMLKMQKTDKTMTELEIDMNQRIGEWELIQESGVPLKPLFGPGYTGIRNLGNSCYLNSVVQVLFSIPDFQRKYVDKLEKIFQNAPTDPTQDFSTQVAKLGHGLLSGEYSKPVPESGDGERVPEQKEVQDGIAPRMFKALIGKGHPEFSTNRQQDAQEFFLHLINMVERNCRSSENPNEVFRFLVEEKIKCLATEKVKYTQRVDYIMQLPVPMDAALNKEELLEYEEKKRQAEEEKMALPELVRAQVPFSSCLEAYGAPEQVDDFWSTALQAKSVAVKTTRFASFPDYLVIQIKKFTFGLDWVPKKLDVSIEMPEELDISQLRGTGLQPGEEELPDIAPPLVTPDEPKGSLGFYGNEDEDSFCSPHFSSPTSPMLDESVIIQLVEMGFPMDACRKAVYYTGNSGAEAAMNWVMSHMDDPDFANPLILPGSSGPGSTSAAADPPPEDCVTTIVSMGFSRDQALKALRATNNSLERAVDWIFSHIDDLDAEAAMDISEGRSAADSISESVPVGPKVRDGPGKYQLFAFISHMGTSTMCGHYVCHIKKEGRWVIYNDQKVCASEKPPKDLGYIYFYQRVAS
Method in brief: as §1

USP54 = USP54 (UniProt Q70EL1)
Chain of USP54 (Q70EL1 whole entry): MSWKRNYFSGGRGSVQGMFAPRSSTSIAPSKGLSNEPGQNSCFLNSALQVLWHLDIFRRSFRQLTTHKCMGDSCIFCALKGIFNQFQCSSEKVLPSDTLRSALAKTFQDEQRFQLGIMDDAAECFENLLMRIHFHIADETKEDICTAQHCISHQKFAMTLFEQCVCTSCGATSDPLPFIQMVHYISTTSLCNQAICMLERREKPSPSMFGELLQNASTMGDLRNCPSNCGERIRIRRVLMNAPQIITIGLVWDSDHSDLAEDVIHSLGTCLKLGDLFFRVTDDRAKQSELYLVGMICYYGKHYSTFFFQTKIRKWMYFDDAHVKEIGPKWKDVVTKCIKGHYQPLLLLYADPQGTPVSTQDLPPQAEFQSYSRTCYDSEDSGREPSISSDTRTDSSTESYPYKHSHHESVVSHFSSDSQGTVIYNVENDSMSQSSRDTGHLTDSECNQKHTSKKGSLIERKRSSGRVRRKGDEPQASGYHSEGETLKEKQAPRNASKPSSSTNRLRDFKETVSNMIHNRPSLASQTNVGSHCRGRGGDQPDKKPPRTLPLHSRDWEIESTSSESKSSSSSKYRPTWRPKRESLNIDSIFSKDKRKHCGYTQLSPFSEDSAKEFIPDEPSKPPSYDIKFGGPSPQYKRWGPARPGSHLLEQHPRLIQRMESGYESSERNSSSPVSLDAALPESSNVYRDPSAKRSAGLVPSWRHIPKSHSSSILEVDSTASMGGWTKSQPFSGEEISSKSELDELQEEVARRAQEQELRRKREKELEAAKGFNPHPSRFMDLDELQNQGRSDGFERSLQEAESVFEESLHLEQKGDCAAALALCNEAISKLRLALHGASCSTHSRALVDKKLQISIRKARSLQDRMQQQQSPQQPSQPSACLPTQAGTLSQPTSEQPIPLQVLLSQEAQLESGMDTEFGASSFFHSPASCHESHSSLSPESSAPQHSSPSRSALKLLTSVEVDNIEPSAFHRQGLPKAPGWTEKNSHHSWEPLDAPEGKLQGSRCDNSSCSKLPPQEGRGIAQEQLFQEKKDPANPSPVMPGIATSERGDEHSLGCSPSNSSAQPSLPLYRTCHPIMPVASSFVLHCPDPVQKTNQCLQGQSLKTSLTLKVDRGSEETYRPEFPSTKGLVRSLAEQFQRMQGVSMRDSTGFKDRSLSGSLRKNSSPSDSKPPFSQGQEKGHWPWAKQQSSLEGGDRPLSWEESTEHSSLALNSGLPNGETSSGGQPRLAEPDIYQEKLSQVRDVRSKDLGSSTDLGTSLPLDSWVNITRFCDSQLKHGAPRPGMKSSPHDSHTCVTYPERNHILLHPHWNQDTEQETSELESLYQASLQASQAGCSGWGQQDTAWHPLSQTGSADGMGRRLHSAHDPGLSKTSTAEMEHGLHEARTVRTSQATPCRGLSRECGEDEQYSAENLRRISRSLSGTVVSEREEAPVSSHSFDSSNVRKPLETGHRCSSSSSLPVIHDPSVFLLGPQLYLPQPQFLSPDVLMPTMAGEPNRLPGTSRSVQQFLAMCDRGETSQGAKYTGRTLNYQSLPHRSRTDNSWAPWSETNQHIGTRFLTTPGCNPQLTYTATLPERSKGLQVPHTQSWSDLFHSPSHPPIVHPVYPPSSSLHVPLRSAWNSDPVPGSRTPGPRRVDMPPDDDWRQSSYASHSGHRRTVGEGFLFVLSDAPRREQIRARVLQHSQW
Method in brief: as §1

USP7 = USP7 (UniProt Q93009)
Chain of USP7 (Q93009 whole entry, looked up): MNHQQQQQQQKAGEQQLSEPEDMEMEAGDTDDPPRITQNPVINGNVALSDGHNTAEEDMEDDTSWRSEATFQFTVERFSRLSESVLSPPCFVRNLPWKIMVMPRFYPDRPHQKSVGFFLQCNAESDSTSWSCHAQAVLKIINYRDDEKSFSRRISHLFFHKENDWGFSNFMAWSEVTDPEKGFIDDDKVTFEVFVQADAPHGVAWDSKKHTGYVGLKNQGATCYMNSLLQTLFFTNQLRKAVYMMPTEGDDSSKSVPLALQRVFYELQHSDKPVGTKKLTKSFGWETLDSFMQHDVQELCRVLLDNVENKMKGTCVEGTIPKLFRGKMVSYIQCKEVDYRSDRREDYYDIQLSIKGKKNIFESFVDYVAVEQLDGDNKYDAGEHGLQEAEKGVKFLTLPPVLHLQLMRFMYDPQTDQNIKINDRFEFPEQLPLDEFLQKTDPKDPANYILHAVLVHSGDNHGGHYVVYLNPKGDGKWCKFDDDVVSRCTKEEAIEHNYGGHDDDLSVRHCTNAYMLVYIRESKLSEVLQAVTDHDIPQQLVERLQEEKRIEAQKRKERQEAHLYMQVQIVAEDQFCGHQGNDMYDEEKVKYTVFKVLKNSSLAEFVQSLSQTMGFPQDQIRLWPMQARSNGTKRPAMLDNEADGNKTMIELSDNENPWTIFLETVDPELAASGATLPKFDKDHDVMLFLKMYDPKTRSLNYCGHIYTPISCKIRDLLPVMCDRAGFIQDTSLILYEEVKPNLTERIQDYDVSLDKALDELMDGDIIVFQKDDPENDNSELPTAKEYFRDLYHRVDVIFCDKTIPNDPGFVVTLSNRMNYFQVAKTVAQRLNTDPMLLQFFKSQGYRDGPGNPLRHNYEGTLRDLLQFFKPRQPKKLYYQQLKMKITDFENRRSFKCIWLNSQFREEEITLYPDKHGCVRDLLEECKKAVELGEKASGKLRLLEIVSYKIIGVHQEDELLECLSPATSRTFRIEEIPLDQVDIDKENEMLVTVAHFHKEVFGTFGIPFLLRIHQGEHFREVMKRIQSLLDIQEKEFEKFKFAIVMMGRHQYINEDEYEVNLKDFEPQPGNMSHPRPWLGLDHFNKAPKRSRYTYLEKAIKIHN
Method in brief: as §1

USP8 = biological target: T5, USP8 (UniProt P40818)
T5 sequence (whole entry): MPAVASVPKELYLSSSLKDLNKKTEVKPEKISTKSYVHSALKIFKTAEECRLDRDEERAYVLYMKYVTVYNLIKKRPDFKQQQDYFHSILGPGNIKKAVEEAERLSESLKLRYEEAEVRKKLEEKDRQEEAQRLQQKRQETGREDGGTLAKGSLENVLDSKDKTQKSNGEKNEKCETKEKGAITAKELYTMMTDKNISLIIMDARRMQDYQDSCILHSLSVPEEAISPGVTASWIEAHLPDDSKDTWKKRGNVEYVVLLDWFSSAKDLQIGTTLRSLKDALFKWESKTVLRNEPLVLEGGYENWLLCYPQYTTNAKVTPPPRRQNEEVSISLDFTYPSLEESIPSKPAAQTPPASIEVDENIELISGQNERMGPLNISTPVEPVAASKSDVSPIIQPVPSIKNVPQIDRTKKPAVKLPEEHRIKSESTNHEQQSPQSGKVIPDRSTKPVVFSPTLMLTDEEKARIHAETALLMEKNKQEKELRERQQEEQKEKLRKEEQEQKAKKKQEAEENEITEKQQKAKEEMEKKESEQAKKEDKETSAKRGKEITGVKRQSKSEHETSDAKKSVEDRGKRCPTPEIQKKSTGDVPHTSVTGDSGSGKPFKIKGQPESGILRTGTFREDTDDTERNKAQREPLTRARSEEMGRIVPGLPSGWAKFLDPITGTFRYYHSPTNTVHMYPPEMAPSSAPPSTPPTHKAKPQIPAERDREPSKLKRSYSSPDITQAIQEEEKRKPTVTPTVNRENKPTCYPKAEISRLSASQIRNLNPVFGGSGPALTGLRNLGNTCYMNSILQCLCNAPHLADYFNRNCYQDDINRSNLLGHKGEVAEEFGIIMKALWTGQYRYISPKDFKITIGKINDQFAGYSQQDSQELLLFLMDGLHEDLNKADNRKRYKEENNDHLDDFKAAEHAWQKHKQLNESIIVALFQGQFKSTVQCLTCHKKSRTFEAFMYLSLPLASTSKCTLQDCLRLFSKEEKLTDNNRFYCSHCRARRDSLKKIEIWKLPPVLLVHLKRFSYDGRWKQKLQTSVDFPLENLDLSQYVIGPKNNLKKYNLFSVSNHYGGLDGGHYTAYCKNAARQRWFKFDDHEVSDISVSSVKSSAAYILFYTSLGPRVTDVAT
Method in brief: as §1

USP9X = USP9X (UniProt Q93008)
Method in brief: as §1

UniProt O00487 = biological target: UniProt O00487
Chain of UniProt O00487 (O00487 whole entry): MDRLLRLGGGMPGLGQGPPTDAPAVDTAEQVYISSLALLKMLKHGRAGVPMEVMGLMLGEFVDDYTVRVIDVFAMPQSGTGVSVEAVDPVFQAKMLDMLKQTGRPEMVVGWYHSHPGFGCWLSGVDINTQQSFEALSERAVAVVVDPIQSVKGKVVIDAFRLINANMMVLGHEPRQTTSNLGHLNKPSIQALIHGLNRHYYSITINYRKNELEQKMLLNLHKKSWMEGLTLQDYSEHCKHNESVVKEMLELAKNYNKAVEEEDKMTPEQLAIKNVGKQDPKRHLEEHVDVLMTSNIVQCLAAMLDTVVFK
Method in brief: as §1

Measured: log2 ratio of Biotin-Ahx-Ub-VS probe labelling

C#Cc1cccc(NC(=O)CCl)c1
inactive: USP42 0.466 | USP46 -0.0515 | USP47 -0.468 | USP48 -0.362 | USP5 -0.268 | USP54 -0.249 | USP7 -0.56 | USP8 -0.179 | USP9X -0.146 | UniProt O00487 -0.148
